Screening data deposited in PubChem BioAssay by National Center for Advancing Translational Sciences (NCATS).
This is a sample that favours compounds with a hit; in the whole collection about 6.1% have one here.
D1 potentiator: potentiators of human D1 dopamine receptor | HEK293 TREx D1 cells, calcium flux, dopamine EC20 potentiation | potentiation, % at 10 µM | hit rate 0.036% among 360,000 | AID 504651; in the data active means potentiation above about 30%; further: 0% is about no effect
D3 antag: blocks the human D3 dopamine receptor; D3R cells, DiscoveRx beta-arrestin luminescence, antagonist mode; hits give low values; max response, negative = inhibition, %; P35462; hit rate 2.5% among 360,000; in the data active means max response below about -50%; inconclusive means no clear call, values can overlap the other calls; further: on the % scale 0 is the no-effect control and ±100 the full control effect
Target sequence (P35462 whole entry, looked up): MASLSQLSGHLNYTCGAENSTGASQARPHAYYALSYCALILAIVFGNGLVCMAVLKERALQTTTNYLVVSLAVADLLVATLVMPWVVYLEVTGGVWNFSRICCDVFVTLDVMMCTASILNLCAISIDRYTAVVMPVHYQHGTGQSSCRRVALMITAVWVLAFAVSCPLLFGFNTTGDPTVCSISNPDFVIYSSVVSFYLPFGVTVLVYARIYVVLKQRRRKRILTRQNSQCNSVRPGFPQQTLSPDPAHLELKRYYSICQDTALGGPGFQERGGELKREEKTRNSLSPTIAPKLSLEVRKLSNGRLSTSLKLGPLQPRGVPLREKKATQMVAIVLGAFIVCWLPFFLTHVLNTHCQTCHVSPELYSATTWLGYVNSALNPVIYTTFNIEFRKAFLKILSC
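Cells expressing the human receptor were seeded at 1500 cells/well, incubated overnight at 37 degrees C in 5% CO2, then exposed to library compounds with dopamine controls for 90 minutes at 37 degrees C before luminescent detection.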
D1 antag: antagonists of human D1 dopamine receptor. P21728. HEK293 TREx D1 cells, calcium flux, dopamine EC80; hits give low values. activity change, negative = inhibition, % at 10 µM. hit rate 3.2% among 360,000; in the data active means activity change below about -30%; further: on the % scale 0 is the no-effect control and ±100 the full control effect
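Allosteric or orthosteric antagonism assessed as attenuation of the calcium response to EC80 dopamine, added 180 s after compound, in induced HEK293 Trex D1 cells loaded with no-wash calcium dye.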
D1 ag: activates the human D1 dopamine receptor. P21728. HEK293 T-REx D1 cells, calcium flux, agonist mode. activation, % at 2 µM. hit rate 1% among 360,000. AID 504660; in the data active means activation above about 30%; further: 0% is about no effect
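Tetracycline-induced HEK293 TREx D1 cells, force-coupled to calcium signalling, were dye-loaded with a no-wash calcium kit. Compound was pin-added after a 10 s baseline. Fluorescence was read kinetically at 1 cycle/s for 180 s, with calcium rises flagged as agonism.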
D3 ag: D3 dopamine receptor (human) agonism; hit rate 0.58% among 410,000; D3R DiscoveRx beta-arrestin cells, luminescence, 90 min; P35462; AID 652048; max activation, %; in the data active means max activation above about 30%; further: 0% is about no effect
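Agonist-mode cell screen: cells plated at 1500/well and incubated overnight at 37 °C, then exposed to library compounds for 90 min at 37 °C. Detection reagent was added for 30–60 min at room temperature, and luminescence was read.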
Starred values were filed as active, the others as inactive.

Results for CCOC(=O)C1=NN(C(=O)c2ccccc2)C(O)(c2ccc(C)cc2)C1 (stereo unspecified) ?
D1 potentiator: 8; D3 antag: inconclusive; D1 antag: -12; D1 ag: 19; D3 ag: -20

What do the screens show for `Cc1c(-c2ccc(F)cc2)nc(N)c(C#N)c1-c1cccnc1`?
D1 potentiator: 5; D3 antag: 9; D1 antag: 10; D1 ag: 2; D3 ag: -6

What do the screens show for `CC(OC(=O)Cn1[nH]c(=O)c2ccccc2c1=O)C(=O)Nc1ccc(F)cc1` (stereo unspecified)?
D1 potentiator: -7; D3 antag: 13; D1 antag: -30*; D1 ag: 6; D3 ag: 1

How did C=CCOc1cccc(CNCc2ccncc2)c1 do in these assays?
D1 potentiator: -7; D3 antag: 3; D1 antag: -35*; D1 ag: 12; D3 ag: -5

How did COc1ccsc1NC(=O)OCc1ccc(Cl)cc1 do in these assays?
D1 potentiator: 5; D3 antag: 5; D1 antag: -6; D1 ag: 1; D3 ag: 0

Results for CCC(=O)NC(c1ccc(Cl)cc1Cl)c1ccc2cccnc2c1O (stereo unspecified) ?
D1 potentiator: 0; D3 antag: 19; D1 antag: 2; D1 ag: 2; D3 ag: 13

Results for CCOC(=O)Cn1c(=O)n(C2CCCCC2)c2nc(-c3cccc(C)c3)nc(C(N)=O)c21 ?
D1 potentiator: -1; D1 antag: -86*; D1 ag: 2; D3 ag: 5

What do the screens show for `O=[N+]([O-])c1c(Nc2ccccc2O)ccc2nonc12`?
D1 potentiator: 2; D3 antag: -25; D1 antag: -7; D1 ag: 3; D3 ag: -7

Results for CC(Oc1ccc(-c2ccccc2)cc1)C(=O)N/N=C/c1cccnc1 (stereo unspecified) ?
D1 potentiator: -8; D3 antag: -17; D1 antag: -36*; D1 ag: 9; D3 ag: 14

What do the screens show for `O=C(Nc1ccc(F)cc1)C1CCC(N2C(=O)c3ccccc3C2=O)CC1` (stereo unspecified)?
D1 potentiator: 0; D3 antag: -20; D1 antag: -30*; D1 ag: 7; D3 ag: -13

How did O=C(COn1nnc2ccc(Cl)cc21)NCc1ccccc1 do in these assays?
D1 potentiator: -9; D3 antag: -20; D1 antag: -34*; D1 ag: 1; D3 ag: -5

How did CCN(CC)c1ccc2c(C)c(CN3CCOCC3)c(=O)oc2c1 do in these assays?
D1 potentiator: 8; D3 antag: -75*; D1 antag: -1; D1 ag: 0; D3 ag: -6

What do the screens show for `Cc1ccc(C)c(OCCC(=O)N2CCN(S(=O)(=O)c3ccc([N+](=O)[O-])cc3)CC2)c1`?
D1 potentiator: 2; D3 antag: -7; D1 antag: -33*; D1 ag: 3; D3 ag: 2

Results for O=C(CSC1=NC(=O)C(c2ccccc2)C(=O)N1)Nc1ccccc1Cl (stereo unspecified) ?
D1 potentiator: 0; D3 antag: 0; D1 antag: -10; D1 ag: -1; D3 ag: -2

Results for CC(=O)C1=C(c2ccccc2)N(C(C)=O)n2c(nnc2C2CCCCC2)S1 ?
D1 potentiator: -3; D1 ag: 6; D3 ag: -4

Results for CCOC(=O)C1CCCN(C(=O)c2ccc3c(c2)sc2nc(-c4cccc(OC)c4)cn23)C1 (stereo unspecified) ?
D1 potentiator: 0; D1 antag: -3; D1 ag: 1; D3 ag: 9

Results for CCCSCCCNC(=O)C1CCN(c2nn3cc(-c4ccc(F)cc4)nc3s2)CC1 ?
D1 potentiator: 0; D1 antag: 13; D1 ag: -1; D3 ag: 7

How did Cc1cc(C)c(S(=O)(=O)NCC(c2cccs2)S(=O)(=O)c2ccccc2)c(C)c1 (stereo unspecified) do in these assays?
D1 potentiator: -4; D1 ag: 22; D3 ag: -14

How did N#CC1=C(N)Oc2cc(N)ccc2C1c1cccnc1 (stereo unspecified) do in these assays?
D1 potentiator: -2; D3 antag: -11; D1 antag: -3; D1 ag: 0; D3 ag: 4

Results for O=C(NCc1ccc2c(c1)OCO2)c1ccc(CSCc2ccc(Cl)cc2)o1 ?
D1 potentiator: -2; D3 antag: -29; D1 antag: -34*; D1 ag: 17; D3 ag: -6
